# Laboratory results: PubChem BioAssay (NCI)
# This is part of a sample that, as a whole, favours compounds with a hit. Of some 83,000 tested, about 20% had one in any assay.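 Negative percent growth values reflect cell death: -40 means 40% of the cells present at the start died, and -100 means all died.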 The source made the active and inactive calls. How the source made its calls: active means growth percent below 10; inactive means the rest.
# System: K-562 leukemia
# Assay: NCI-60 one-dose screen, 48 h (100 = growth as untreated, 0 = no growth, -100 = all killed)
# Details: 10 µM unless noted
row,Structure (SMILES),growth
1,O=C1/C(=C/c2ccc(Oc3ccccc3)cc2)N=C(c2ccccc2)N1CCc1cccs1,84% (inactive)
2,O=C1/C(=C/c2ccc(Cl)cc2)N=C(c2ccccc2)N1CCc1cccs1,62.3% (inactive)
3,COc1ccc(Sc2ccc3[nH]c(=O)nc(N)c3c2)cc1,100% (inactive)
4,COc1cc(C(=O)N(C(C)C)C2CCCCC2)cc(OC)c1OC,98.7% (inactive)
5,COc1ccc(C2OCC(C)(C)CO2)cc1OC,101% (inactive)
6,O=C(NCc1ccco1)C1CCN(S(=O)(=O)c2ccc(Cl)cc2)CC1,13.9% (inactive)
7,COc1ccc(-c2csc3c2-n2cccc2C3=O)cc1O,5.65% (active)
8,COC(=O)[C@@H]1CCCN1C(=O)[C@@H]1CCCN1C(=O)[C@@H](Cc1c[nH]c2ccccc12)NC(=S)Nc1cc(C(F)(F)F)cc(C(F)(F)F)c1,15.4% (inactive)
9,CCN1C(=O)C2(Nc3ccccc3S2)c2cc(C)ccc21 (stereo not drawn),108% (inactive)
10,Cc1nc(-c2ccccc2)cc2c(O)c(C(=O)N/N=C/Cc3ccccc3)[nH]c(=O)c12,76.6% (inactive)
11,O=S(=O)(/N=C1C=C/C(=N\S(=O)(=O)c2ccccc2)c2ccccc2\1)c1ccccc1,91.8% (inactive)
12,CCCOC(=O)c1ccc2c(c1)[N+](=O)C(C(=O)c1ccccc1)=C(C(F)(F)F)[N+]2=O,-74% (active)
13,CCCN(CCC)c1ccc(/C=C/c2ccc3cc(OCC)ccc3n2)cc1,72.9% (inactive)
14,COc1cccc(C2CC(=O)Nc3cc4c(cc32)CCC4)c1OC (stereo not drawn),14.1% (inactive)
15,CC1SC(c2ccc(Cl)cc2)N(CCc2cccs2)C1=O (stereo not drawn),7.81% (active)
16,O=C(O)c1ccccc1Oc1cc(-c2ccco2)nc(OCCBr)n1,100% (inactive)
17,COc1ccccc1/C=C/C(=O)/C=C/c1ccccc1O,-6.29% (active)
18,COc1cc(/C=C/C(=O)C(=Cc2ccc(F)c(F)c2)C(=O)/C=C/c2ccc(O)c(OC)c2)ccc1O,13.7% (inactive)
19,CC1(C)CC(=O)C2=C(C1)Nc1cc3c(cc1C2c1ccc(F)cc1)OCO3 (stereo not drawn),87.8% (inactive)
20,Nc1nc(N)c(C=Nc2ccc(Br)cc2)c(Nc2ccc(Br)cc2)n1,92.2% (inactive)

row,Structure (SMILES),growth
1,COc1cc(/C=C2\C(=O)Nc3ccccc32)cc(OC)c1O,7.58% (active)
2,Brc1ccccc1Nc1ccc2nnc(-c3ccncc3)n2n1,46.9% (inactive)
3,O=C(Nc1nc2ccccc2[nH]1)C(=O)Nc1nc2ccccc2[nH]1,94.1% (inactive)
4,COc1ccc(C2SC(C)C(=O)N2CCc2cccs2)cc1OC (stereo not drawn),62.3% (inactive)
5,Oc1ccc(Cl)cc1CNc1nc2ccccc2[nH]1,-50.4% (active)
6,CCOC(=O)c1c(-c2cc(OC)c(OC)c(OC)c2)csc1N,45.5% (inactive)
7,COc1cc(C2CC(=O)Nc3c2ccc2ccccc32)cc(Br)c1OC (stereo not drawn),6.59% (active)
8,Cc1ccc(-c2nnc(COc3ccc(-c4nnc(N)s4)cc3)o2)cc1,91.1% (inactive)
9,COc1cc(/C=C2\C(=O)N(c3c(Cl)cccc3Cl)c3ccccc32)cc(OC)c1O,8.62% (active)
10,COC(=O)[C@H]1CCCN1C(=O)[C@H]1CCCN1C(=O)[C@@H](Cc1c[nH]c2ccccc12)NC(=S)Nc1cc(C(F)(F)F)cc(C(F)(F)F)c1,34.2% (inactive)
11,COc1ncnc2c1ncn2C/C(Br)=C(\Br)CCl,7.96% (active)
12,COc1cc(CNCCN2C(=O)c3ccc4c5c(ccc(c35)C2=O)C(=O)N(CCNCc2cc(OC)c(OC)c(OC)c2)C4=O)cc(OC)c1OC,-4.93% (active)
13,O=C1CN2CCC1C/C2=C\c1ccnc2c(Cl)cccc12 (stereo not drawn),95.7% (inactive)
14,O=C1OCC2=C1C(c1ccc3c(c1)OCO3)CC(=O)N2c1cccc(Cl)c1 (stereo not drawn),102% (inactive)
15,Cc1ccc(C2SCC(=O)N2NC(=O)c2[nH]c3ccc(F)cc3c2-c2ccccc2)cc1 (stereo not drawn),75.8% (inactive)
16,O=C(Nc1ccccc1)Oc1cccc2cccnc12,44.9% (inactive)
17,CCOC(=O)c1sc(NC(=O)CN2CCC(Cc3ccccc3)CC2)nc1C,93.9% (inactive)
18,CN([N-]C(=O)CC(=O)[N-]N(C)C(=S)c1ccccc1)C(=S)c1ccccc1.[Cu+2],-29.7% (active)
19,Clc1cccc(Cl)c1Nc1ccc2nnc(-c3ccncc3)n2n1,57.1% (inactive)

# System: MALME-3M melanoma
# Assay: as above
# Details: 10 µM unless noted
row,Structure (SMILES),growth
1,O=C1/C(=C/c2ccc(Oc3ccccc3)cc2)N=C(c2ccccc2)N1CCc1cccs1,86.1% (inactive)
2,O=C1/C(=C/c2ccc(Cl)cc2)N=C(c2ccccc2)N1CCc1cccs1,65% (inactive)
3,COc1ccc(Sc2ccc3[nH]c(=O)nc(N)c3c2)cc1,102% (inactive)
4,COc1cc(C(=O)N(C(C)C)C2CCCCC2)cc(OC)c1OC,99.5% (inactive)
5,COc1ccc(C2OCC(C)(C)CO2)cc1OC,107% (inactive)
6,O=C(NCc1ccco1)C1CCN(S(=O)(=O)c2ccc(Cl)cc2)CC1,54.6% (inactive)
7,COc1ccc(-c2csc3c2-n2cccc2C3=O)cc1O,66.2% (inactive)
8,COC(=O)[C@@H]1CCCN1C(=O)[C@@H]1CCCN1C(=O)[C@@H](Cc1c[nH]c2ccccc12)NC(=S)Nc1cc(C(F)(F)F)cc(C(F)(F)F)c1,60.4% (inactive)
9,CCN1C(=O)C2(Nc3ccccc3S2)c2cc(C)ccc21 (stereo not drawn),84.1% (inactive)
10,Cc1nc(-c2ccccc2)cc2c(O)c(C(=O)N/N=C/Cc3ccccc3)[nH]c(=O)c12,116% (inactive)
11,O=S(=O)(/N=C1C=C/C(=N\S(=O)(=O)c2ccccc2)c2ccccc2\1)c1ccccc1,107% (inactive)
12,CCCOC(=O)c1ccc2c(c1)[N+](=O)C(C(=O)c1ccccc1)=C(C(F)(F)F)[N+]2=O,-73.7% (active)
13,CCCN(CCC)c1ccc(/C=C/c2ccc3cc(OCC)ccc3n2)cc1,88% (inactive)
14,COc1cccc(C2CC(=O)Nc3cc4c(cc32)CCC4)c1OC (stereo not drawn),55.7% (inactive)
15,CC1SC(c2ccc(Cl)cc2)N(CCc2cccs2)C1=O (stereo not drawn),-32.8% (active)
16,O=C(O)c1ccccc1Oc1cc(-c2ccco2)nc(OCCBr)n1,99.1% (inactive)
17,COc1ccccc1/C=C/C(=O)/C=C/c1ccccc1O,-3.21% (active)
18,COc1cc(/C=C/C(=O)C(=Cc2ccc(F)c(F)c2)C(=O)/C=C/c2ccc(O)c(OC)c2)ccc1O,51% (inactive)
19,CC1(C)CC(=O)C2=C(C1)Nc1cc3c(cc1C2c1ccc(F)cc1)OCO3 (stereo not drawn),81.2% (inactive)
20,Nc1nc(N)c(C=Nc2ccc(Br)cc2)c(Nc2ccc(Br)cc2)n1,119% (inactive)

row,Structure (SMILES),growth
1,COc1cc(/C=C2\C(=O)Nc3ccccc32)cc(OC)c1O,118% (inactive)
2,Brc1ccccc1Nc1ccc2nnc(-c3ccncc3)n2n1,99.7% (inactive)
3,O=C(Nc1nc2ccccc2[nH]1)C(=O)Nc1nc2ccccc2[nH]1,91.4% (inactive)
4,COc1ccc(C2SC(C)C(=O)N2CCc2cccs2)cc1OC (stereo not drawn),119% (inactive)
5,Oc1ccc(Cl)cc1CNc1nc2ccccc2[nH]1,-56.4% (active)
6,CCOC(=O)c1c(-c2cc(OC)c(OC)c(OC)c2)csc1N,92.1% (inactive)
7,COc1cc(C2CC(=O)Nc3c2ccc2ccccc32)cc(Br)c1OC (stereo not drawn),27.6% (inactive)
8,Cc1ccc(-c2nnc(COc3ccc(-c4nnc(N)s4)cc3)o2)cc1,67.6% (inactive)
9,COc1cc(/C=C2\C(=O)N(c3c(Cl)cccc3Cl)c3ccccc32)cc(OC)c1O,133% (inactive)
10,COC(=O)[C@H]1CCCN1C(=O)[C@H]1CCCN1C(=O)[C@@H](Cc1c[nH]c2ccccc12)NC(=S)Nc1cc(C(F)(F)F)cc(C(F)(F)F)c1,47.4% (inactive)
11,COc1ncnc2c1ncn2C/C(Br)=C(\Br)CCl,-6.59% (active)
12,COc1cc(CNCCN2C(=O)c3ccc4c5c(ccc(c35)C2=O)C(=O)N(CCNCc2cc(OC)c(OC)c(OC)c2)C4=O)cc(OC)c1OC,-50.5% (active)
13,O=C1CN2CCC1C/C2=C\c1ccnc2c(Cl)cccc12 (stereo not drawn),112% (inactive)
14,O=C1OCC2=C1C(c1ccc3c(c1)OCO3)CC(=O)N2c1cccc(Cl)c1 (stereo not drawn),88.4% (inactive)
15,Cc1ccc(C2SCC(=O)N2NC(=O)c2[nH]c3ccc(F)cc3c2-c2ccccc2)cc1 (stereo not drawn),91.6% (inactive)
16,O=C(Nc1ccccc1)Oc1cccc2cccnc12,108% (inactive)
17,CCOC(=O)c1sc(NC(=O)CN2CCC(Cc3ccccc3)CC2)nc1C,82.4% (inactive)
18,CN([N-]C(=O)CC(=O)[N-]N(C)C(=S)c1ccccc1)C(=S)c1ccccc1.[Cu+2],-90.3% (active)
19,Clc1cccc(Cl)c1Nc1ccc2nnc(-c3ccncc3)n2n1,98.2% (inactive)
